TDP1 cell noCPT: qHTS for Inhibitors of human tyrosyl-DNA phosphodiesterase 1 (TDP1): qHTS in cells in absence of CPT; DT40 Tdp1-/- hTDP1 cells, no CPT, ATP luminescence, 48 h; Potency, µM (highest dose often 46.2 µM), for the others: at the top dose activity change, negative = growth inhibition, usual class: inhibitors; 420,000 compounds, 15% hits; further: potency means the concentration at half of the fitted maximal effect; on the % scale 0 is the no-effect control and ±100 the full control effect; nearly all actives have a fitted effect of over 55% in size
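Stably hTDP1-transfected Tdp1-null chicken DT40 cells were treated with library compounds minus camptothecin and grown for at least 48 hr at 37 °C, after which cellular ATP was quantified by luminescence.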
IL1B secr inh: inhibitors of inflammasome signaling (IL-1 beta secretion); AID 743279; THP-1 LPS/ATP IL-1B secretion, AlphaLISA, 16 h; stronger effect = lower value; 360,000 compounds, 4.7% hits; activity change, % at 57.5 µM; in the data active means activity change below about -50%; inconclusive means mostly about -30% to -49%; further: on the % scale 0 is the no-effect control and ±100 the full control effect
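THP-1 cells pretreated 1 hr with compounds (up to 57.5 uM final), then stimulated with LPS (250 ng/mL final) plus ATP (1.25 mM final); secreted IL-1B measured by AlphaLISA after 16 hr, decreased signal indicating inhibition.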
TDP1 cell CPT: growth inhibition of DT40 Tdp1-/-;hTDP1 cells with camptothecin (screen for TDP1 inhibitors). 420,000 compounds, 12% hits. Potency, µM (doses to about 46.2 µM), inactives show at the top dose activity change, negative = growth inhibition, hits mostly inhibitors. chicken DT40 Tdp1-/-;hTDP1 cells + 20 nM CPT, ATP luminescence, 48 h; further: potency means the concentration at half of the fitted maximal effect; on the % scale 0 is the no-effect control and ±100 the full control effect; nearly all actives have a fitted effect of over 55% in size
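Cell growth measured by CellTiter-Glo luminescence after a minimum 48 h, 37 C compound exposure with 20 nM CPT in Tdp1-knockout DT40 cells stably expressing hTDP1, seeded 400/well; qHTS titration format.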
HepG2 viability: HepG2 cytotoxicity, counter-screen for TGF-b inhibitors. HepG2 CAGA-GFP viability, ATP luminescence, 18 h. Potency, µM (highest dose often 46.1 µM), for inactives: top-dose activity change, negative = cytotoxicity, actives largely listed as cytotoxic. 410,000 compounds, 0.76% hits. AID 588856; further: potency means the concentration at half of the fitted maximal effect
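HepG2 CAGA-GFP cells (1000/well, DMEM with 1% FBS) received compound, then TGF-beta at 500 pg/mL final, and were incubated 18 hours at 37 degrees C. Viability was read by CellTiter-Glo luminescence. Media-only wells were set as complete cell-killing and DMSO as no toxicity.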
TDP1 block: blocks human tyrosyl-DNA phosphodiesterase 1 | Potency, µM (titrated, usually from 130 µM), inactives show at the top dose activity change, negative = inhibition, usual class: inhibitors | recombinant TDP1, AlphaScreen DNA substrate cleavage | 350,000 compounds, 0.28% hits | AID 485290; further: potency means the concentration at half of the fitted maximal effect; on the % scale 0 is the no-effect control and ±100 the full control effect; nearly all actives have a fitted effect of over 40% in size
Target sequence (Q9NUW8 whole entry, looked up): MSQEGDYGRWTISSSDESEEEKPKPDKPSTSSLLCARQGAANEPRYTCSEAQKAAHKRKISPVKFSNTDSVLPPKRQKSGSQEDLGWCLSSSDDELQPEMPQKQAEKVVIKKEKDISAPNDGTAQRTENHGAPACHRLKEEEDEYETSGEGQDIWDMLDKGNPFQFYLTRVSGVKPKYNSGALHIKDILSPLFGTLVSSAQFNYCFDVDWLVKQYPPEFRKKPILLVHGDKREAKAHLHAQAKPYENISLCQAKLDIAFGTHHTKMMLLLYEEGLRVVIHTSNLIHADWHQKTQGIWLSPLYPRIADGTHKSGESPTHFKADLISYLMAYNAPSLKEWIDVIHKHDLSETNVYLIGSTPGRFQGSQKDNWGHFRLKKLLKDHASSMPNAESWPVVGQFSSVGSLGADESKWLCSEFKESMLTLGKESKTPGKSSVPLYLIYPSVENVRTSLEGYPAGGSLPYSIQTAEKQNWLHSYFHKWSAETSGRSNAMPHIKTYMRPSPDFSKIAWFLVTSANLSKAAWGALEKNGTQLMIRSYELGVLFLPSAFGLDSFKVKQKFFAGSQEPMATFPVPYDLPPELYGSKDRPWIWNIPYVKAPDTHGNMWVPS
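AlphaScreen read-out: signal falls as enzyme removes the 3' tyrosine-FITC from a 5'-biotinylated DNA oligo (15 nM, 5 min, RT). Enzyme was E. coli-made recombinant Tdp1 at 1 nM, exposed to compound for 15 min beforehand; beads 10 ug/ml, 10 min.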
TGFb SMAD3 inh: blocks TGF-b signaling. 410,000 compounds, 1.2% hits. Potency, µM (top dose mostly 46.1 µM), for inactives: at the top dose activity, negative = inhibition, actives largely listed as inhibitors. HepG2 CAGA-GFP TGF-b/SMAD3 reporter, GFP fluorescence, 18 h; TGF-beta stimulated, 500 pg/mL final; further: potency means the concentration at half of the fitted maximal effect; on the % scale 0 is the no-effect control and ±100 the full control effect; nearly all actives have a fitted effect of over 65% in size
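First, reporter cells (HEPG2 CAGA-GFP) rested 2 h at 37 degrees C. Next, compounds were pinned in and TGF-beta added to 500 pg/mL final. After 18 h, GFP was imaged per cell and summed per well.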
An asterisk follows results filed as active; u = inconclusive; x = no result shown; ! = not active in a repeat; [ ] = another dose, or the depositor's remark. Rows were chosen to be rich in hits. Some 19% of all compounds tested hit in one or more screens of this group. Unless noted, the call rests on the fitted dose curve; in most records, active means well fitted curve in the direction sought with a large enough effect; inconclusive means small, poorly fitted or top-dose-only effect, or another doubt; inactive means no such curve, though single readings can be large; an effect the other way counts as inactive or inconclusive.

SMILES	TDP1 cell noCPT	IL1B secr inh	TDP1 cell CPT	HepG2 viability	TDP1 block	TGFb SMAD3 inh
CC(=O)/C(N=Nc1ccc(SC(F)F)cc1)=C(\C)O	7%	-10	-4%	-23%	5%	-6%
COc1ccc(-c2csc(N(CC3CCCO3)C(=O)c3ccco3)n2)cc1 (configuration not stated)	21µM*	-15	21µM*	-22%	0%	-16%
COC(=O)N1C(=O)[C@](c2ccccc2)(C2CCCC2)N1C(=O)OC	u	-96*	u	-21%	x	u
C[C@H](CO)N1C[C@H](C)[C@@H](CN(C)S(C)(=O)=O)Oc2ccc(NC(=O)Nc3ccccc3)cc2C1=O	-4%	15	0%	10%	-3%	u
CCN(CC)S(=O)(=O)c1ccc(C(=O)NCC2(N3CCOCC3)CCCCC2)cc1	u	0	u	-13%	0%	-1%
CCOC(=O)c1cc(-c2ccccc2)sc1NC(=O)C(C)C	u	-22	-30%	-4%	-1%	0%
C=CCn1c(SCc2ccc3c(c2)OCO3)nc2scc(-c3ccco3)c2c1=O	-20%	0	-11%	2%	-2%	0%
CC(=O)Nc1ccc(NC(=O)CC2Sc3ccccc3NC2=O)cc1 (configuration not stated)	u	x	u	-28%	x	-2%
CC(C)(C)c1ccc(OC2C(O)COC2/C=C/C#Cc2ccccc2)cc1 (configuration not stated)	x	x	x	x	4%[21 µM]	x
CCN(CC)CCN1C(=O)/C(=C\c2ccc(Cl)c([N+](=O)[O-])c2)SC1=Nc1ccc(OC)cc1	16µM*	-99*	21µM*	20µM*	12%	u
c1cn(-c2ccnc(-c3ccc4c(c3)OCO4)n2)cn1	-29%	x	-8%	x	x	x
O=C(NCc1cccnc1)c1ccc2c(c1)C(=O)N(Cc1ccccc1)C2=O	-11%	-13	-2%	-3%	4%	-2%
C/C=C/C1=CC(=O)C[C@H](c2ccc(Cl)cc2)C1	u	-82*	u	-12%	0%	-3%
CC1(N=Cc2cc(Cl)ccc2O)COP(=O)(NC2CCCC2)OC1 (configuration not stated)	-21%	22	-19%	1%	x	2%
O=C(Oc1ccccc1)N1CCC2(CCCN(c3ccccn3)C2)CC1	u	x	-1%	x	x	x
O=[N+]([O-])c1cc(F)c2cccnc2c1O	7.3µM*	30	9.2µM*	16µM*	11%	u
Cc1sc(NC(=O)c2cccc([N+](=O)[O-])c2)c(C(N)=O)c1-c1ccc(C(C)(C)C)cc1	21µM*	-17	u	-26%	3%	2%
COc1ccccc1N(Cc1cc2ccc(C)cc2[nH]c1=O)C(C)=O	-2%	0	3%	8%	1%	3%
CN(CC(=O)Nc1c(Cl)cccc1Cl)C(=O)c1cccc(-n2cccc2)c1	-17%	-25	16µM*	2%	x	-23%
CCC(=O)N1CCc2cc(Br)cc(S(=O)(=O)Nc3ccccc3C(=O)OC)c21	u	x	5%	5%	0%	-1%
Cc1c(Nc2nc3ccccc3nc2N2CCN(c3ccccc3)CC2)c(=O)n(-c2ccccc2)n1C	15µM*	-19	21µM*	1%	10%	17%
Cc1ccccc1C(=O)Nc1nnc2n1CCS2	5%	x	-2%	-6%	3%	3%
Cc1ccc(NS(=O)(=O)c2ccc3c(c2)CC(=O)N3C)cc1C	x	x	x	x	1%	x
NS(=O)(=O)c1ccc(NC(=O)CSc2nnc(NC3CC3)s2)cc1	-28%	8	11%	2%	14µM*	0%
CCC(=O)N1CCc2cc(Br)cc(S(=O)(=O)CCC(=O)N3CCN(c4cccc(C)c4)C(C)C3)c21 (configuration not stated)	u	x	u	-30%	6%	u
SMILES	TDP1 cell noCPT	IL1B secr inh	TDP1 cell CPT	HepG2 viability	TDP1 block	TGFb SMAD3 inh
CC1(C)CC(=O)C=C(c2cccc3c2sc2ccccc23)C1	u	0	-16%	-20%	-1%	-15%
CC(C)(C)c1cc(O)c(C(C)(C)C)cc1O	12µM*!	x	11µM*!	x	11%	x
COc1ccccc1OCC(=O)N1CCCC(Nc2ccc(C)c(C)c2)C1 (configuration not stated)	-16%	-14	u	-8%	5%	7%
Cc1c(N2C(=O)/C(=C/c3cccc4ccccc34)SC2=S)c(=O)n(-c2ccccc2)n1C	-17%	-80*	u	-9%	x	1%
O=S(=O)(Nc1ccc(C(F)(F)F)cc1)c1cnc[nH]1	23µM*	12	18µM*	-6%	1%	1%
O=C(Nc1ccc(SC(F)F)cc1)c1cc(-c2ccncc2)nc2ccccc12	21µM*	-14	u	2%	1%	-28%
O=C(Cn1c(NCCCCl)nc2ccccc21)c1ccccc1	-8%	-8	-16%	-4%	0%	7%
COc1ccccc1CNC(=O)COC(=O)c1cc(=O)c2ccccc2o1	18%	27	-14%	21%	1%	-3%
COc1cccc(C(C(=O)NC2CCCC2)N2CCN(c3ncccc3C#N)CC2)c1OC (configuration not stated)	16µM*	-12	u	x	x	x
O=C(c1ccc2c(=O)n(-c3ccccc3)c(=S)[nH]c2c1)N1CCCCC1	6.5µM*	11	6.5µM*	-1%	4%	u
CCOc1ccc2nc(Cl)c(C3CC(c4ccc(OC)cc4)=NN3S(C)(=O)=O)cc2c1 (configuration not stated)	16µM*	x	8.2µM*	-3%	0%	29%
Cn1cc(CNCc2ccc(-n3cccn3)cc2)c(-c2ccccc2F)n1	21µM*	28	u	1%	6%	-6%
